# Reference: the supplement of paper PMC8728848
# Only a selection was taken, and the strongest signals are over-represented in it overall.
# B1: PX15618B-bfa-464-25-464 (Bacteroides fragilis) (protein)
# chain: DQEPPLYVNENDIFTSPTRIEATLNGLYAAIKNTGTKSLMGGKSYLVFDNRGDDVINISNNLVTLFNTYNMNVGITDAENADTWTYAYLAINKVNTFLQSLEGAREVAGENYDRYVQEAKFVRALAYYYLNNLYPTPYSVNPDAKSVPLRLTAEAGTENNNMPRSTVKQIYEHILSDLENISALDTEVNTYTGVTHATQAAANMLKMRVYMAMNEWDKAITAGELVTGYSLPEDVTLIYKAPYFSQESIFSLPMADTNIPNTQQSLAEYYYDGKIMLIDTKSGIMSKPDYSLATDKRIIAFKGEKDLLMKFTDAKTKLQWVPIFRYAETLLDLAECYANKAGGEATAKSLLKQVRGRSVDAATDPLNIDNLSGDALKEAIYNEKRLEFIGEGIRGIDIMRRGEHFIKVGENETINVGPSDEKYTWPIPQVELLLNKDINK
# Legend:
# Assay in all cases: glycan array binding signal (z-score within array); higher = stronger binding
# Conditions in all cases: glycan notation: IUPAC condensed, linker removed
# GalNAc(a1-3)GalNAc = target: GalNAc(a1-3)GalNAc
# How it was run: (§1)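 The binding signal is a Z-score computed within each array and averaged over linkers. Arrays of the same protein sequence at different concentrations or buffers were also averaged together. Data originate from 3228 arrays in the Consortium for Functional Glycomics database, kept only where the protein sequence was available.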
# [1] = target: GalNAc(a1-3)GalNAc(b1-3)Gal(a1-4)Gal(b1-4)GlcNAc
# How it was run: as §1
# Glc(b1-4)Glc = target: Glc(b1-4)Glc
# How it was run: as §1
# [2] = target: GlcNAc(a1-4)Gal(b1-4)GlcNAc
# How it was run: as §1
# [3] = target: GlcNAc(a1-4)Gal(b1-4)GlcNAc(b1-3)Gal(b1-4)GlcNAc
# How it was run: as §1
# [4] = target: GlcNAc(b1-2)[GlcNAc(b1-4)]Man(a1-3)[GlcNAc(b1-4)][GlcNAc(b1-2)[GlcNAc(b1-6)]Man(a1-6)]Man(b1-4)GlcNAc(b1-4)[Fuc(a1-6)]GlcNAc
# How it was run: as §1
# [5] = target: GlcNAc(b1-2)[GlcNAc(b1-6)]Man(a1-6)[GlcNAc(b1-2)Man(a1-3)]Man(b1-4)GlcNAc(b1-4)[Fuc(a1-6)]GlcNAc
# How it was run: as §1
# [6] = target: GlcNAc(b1-4)Gal(b1-4)GlcNAc
# How it was run: as §1
# [7] = target: GlcNAc(b1-6)Gal(b1-4)GlcNAc
# How it was run: as §1
# Man(a1-6)Man = target: Man(a1-6)Man
# How it was run: as §1
# [8] = target: Neu5Ac(a2-3)Gal(b1-3)GlcNAc(b1-2)Man(a1-3)[GlcNAc(b1-4)][Neu5Ac(a2-3)Gal(b1-3)GlcNAc(b1-2)Man(a1-6)]Man(b1-4)GlcNAc(b1-4)GlcNAc
# How it was run: as §1
# [9] = target: Neu5Ac(a2-3)Gal(b1-3)GlcNAc6S
# How it was run: as §1
# [10] = target: Neu5Ac(a2-3)Gal(b1-4)GlcNAc(b1-3)Gal(b1-4)GlcNAc(b1-3)Gal(b1-4)GlcNAc(b1-2)Man(a1-3)[Neu5Ac(a2-3)Gal(b1-4)GlcNAc(b1-3)Gal(b1-4)GlcNAc(b1-3)Gal(b1-4)GlcNAc(b1-2)Man(a1-6)]GalNAc
# How it was run: as §1
# [11] = target: Neu5Ac(a2-3)Gal(b1-4)GlcNAc(b1-3)Gal(b1-4)GlcNAc(b1-3)[Neu5Ac(a2-3)Gal(b1-4)GlcNAc(b1-3)Gal(b1-4)GlcNAc(b1-6)]GalNAc
# How it was run: as §1
# [12] = target: Neu5Ac(a2-3)Gal6S(b1-4)GlcNAc
# How it was run: as §1
# [13] = target: Neu5Ac(a2-3)[GalNAc(b1-4)]Gal(b1-4)GlcNAc(b1-3)GalNAc
# How it was run: as §1
# [14] = target: Neu5Ac(a2-6)Gal(b1-4)GlcNAc(b1-6)[Gal(b1-3)]GalNAc
# How it was run: as §1
# [15] = target: Neu5Ac(a2-8)Neu5Ac(a2-3)Gal(b1-4)GlcNAc
# How it was run: as §1
# [16] = target: Neu5Ac9Ac(a2-3)Gal(b1-4)GlcNAc
# How it was run: as §1
binder,measurement,setting,value
B1,glycan array binding signal (z-score),GalNAc(a1-3)GalNAc,-0.504
same,glycan array binding signal (z-score),[1],-0.273
same,glycan array binding signal (z-score),Glc(b1-4)Glc,-0.138
same,glycan array binding signal (z-score),[2],-0.125
same,glycan array binding signal (z-score),[3],-0.455
same,glycan array binding signal (z-score),[4],0.399
same,glycan array binding signal (z-score),[5],0.701
same,glycan array binding signal (z-score),[6],1.25
same,glycan array binding signal (z-score),[7],-0.393
same,glycan array binding signal (z-score),Man(a1-6)Man,0.302
same,glycan array binding signal (z-score),[8],0.609
same,glycan array binding signal (z-score),[9],-0.374
same,glycan array binding signal (z-score),[10],3.29
same,glycan array binding signal (z-score),[11],0.164
same,glycan array binding signal (z-score),[12],-0.187
same,glycan array binding signal (z-score),[13],0.625
same,glycan array binding signal (z-score),[14],1.16
same,glycan array binding signal (z-score),[15],-0.48
same,glycan array binding signal (z-score),[16],0.409
